This note sets out measurements from PubChem BioAssay (NCATS).

Experiment [1] concerns the target Protein phosphatase 1D (Homo sapiens) (UniProt O15297). Put plainly: RapidFire Mass Spectrometry qHTS Assay for Modulators of WT P53-Induced Phosphatase 1 (WIP1) (AID 1347424).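 Further: amount of dephosphorylated VEPPL-S-QETFS peptide product formed by WIP1; series mostly up to about 63 µM.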 A digest of the protocol: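 10 nM WIP1 + cpd, 1 h RT; + 2 uM VEPPL-pS-QETFS, 5 min RT; stop 0.5% formic acid; labelled product standard 1 uM; RapidFire MS. Buffer 50 mM Tris pH 7.5, 30 mM MgCl2, 1 mM TCEP.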
On the technique in general: In qHTS, concentration-response curves come from the screen itself.

Experiment [2] has the same target. Put plainly: Rhodamine-PBP qHTS Assay for Modulators of WT P53-Induced Phosphatase 1 (WIP1) (AID 1347425). In short, it runs like this: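 Read-out: Rhodamine-PBP fluorescence (ex 525/em 598 nm) for released Pi, read each minute for 11 min after adding 10 uM VEPPL-pS-QETFS; signal taken as f1 minus pre-substrate f0. Enzyme 5 nM WIP1 with 1 hr room-temperature compound preincubation.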

Experiment [3] is described as follows: Primary qHTS for inhibitors of La Crosse Virus (LACV) - induced cell death in SH-SY5Y cells (AID 1508616).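 Further: top concentration of the series differs between compounds; higher means more rescue of cells from virus-induced death.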 A digest of the protocol: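 Readout was luminescence from ATPLite 1step added after a 6-day LACV infection (0.01 MOI) of SH-SY5Y cells that had received pin-transferred compound 24 hr after seeding.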
The target in experiment [4] is Calcium and integrin-binding protein 1 (Homo sapiens) (UniProt Q99828). Briefly: Primary qHTS for Identification of Calcium Integrin Binding Protein 1 (CIB1) Competitor (AID 1508620).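 Further: GST tagged CIB1 binding a fluorescein labelled alphaIIb integrin peptide tracer; top concentration of the series differs between compounds.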 In short, it runs like this:
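CIB1-GST (1 uM final) and compound incubated 15 min at room temperature before adding FITC-alphaIIb peptide tracer (100 nM final). Competition for binding read by fluorescence polarization (ex 480, em 540) after another 15 min at room temperature.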

Experiment [5] can be described thus: Counterscreen qHTS for small molecule stabilizers of the endoplasmic reticulum resident proteome: GLuc-NoTag assay (AID 1508627).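 Further: SH-SY5Y cells given compound then 100 nM thapsigargin to empty ER calcium; series mostly up to about 76 µM.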 In short, it runs like this:
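Luminescence of Gaussia luciferase secreted into the medium (coelenterazine, 0.07x final, unlysed cells) was the read-out. Human SH-SY5Y neuroblastoma cells constitutively secreting untagged GLuc received compound for 19 h, then 100 nM thapsigargin for 4 h.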
On the technique in general: Counterscreens check selectivity or assay interference.

A short description of experiment [6]: Confirmatory qHTS for small molecule stabilizers of the endoplasmic reticulum resident proteome: Secreted ER Calcium Modulated Protein (SERCaMP) assay (AID 1508628). Further: nearly all actives have a fitted effect of over 40% in size. Further: potency means the concentration at half of the fitted maximal effect. In short, it runs like this: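 We seeded SH-SY5Y-GLuc-SERCaMP cells, added compounds (three concentrations in the primary run, eleven up to 76.6 uM in confirmation), incubated 16 h, depleted ER calcium with thapsigargin, and read luciferase 4 h later.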

Where “and” joins values, the source holds several entries; their conditions need not be identical. Identical values can stand only once. Records with an inconclusive call do not appear. Values without a mark were called inactive. Calls of active or inactive are those of the source. The call rests on the fitted dose curve; in most records, active means well fitted curve in the direction sought with a large enough effect; inconclusive means small, poorly fitted or top-dose-only effect, or another doubt; inactive means no such curve, though single readings can be large; an effect the other way counts as inactive or inconclusive.

Protein phosphatase 1D (Homo sapiens), sequence (O15297 whole entry, looked up): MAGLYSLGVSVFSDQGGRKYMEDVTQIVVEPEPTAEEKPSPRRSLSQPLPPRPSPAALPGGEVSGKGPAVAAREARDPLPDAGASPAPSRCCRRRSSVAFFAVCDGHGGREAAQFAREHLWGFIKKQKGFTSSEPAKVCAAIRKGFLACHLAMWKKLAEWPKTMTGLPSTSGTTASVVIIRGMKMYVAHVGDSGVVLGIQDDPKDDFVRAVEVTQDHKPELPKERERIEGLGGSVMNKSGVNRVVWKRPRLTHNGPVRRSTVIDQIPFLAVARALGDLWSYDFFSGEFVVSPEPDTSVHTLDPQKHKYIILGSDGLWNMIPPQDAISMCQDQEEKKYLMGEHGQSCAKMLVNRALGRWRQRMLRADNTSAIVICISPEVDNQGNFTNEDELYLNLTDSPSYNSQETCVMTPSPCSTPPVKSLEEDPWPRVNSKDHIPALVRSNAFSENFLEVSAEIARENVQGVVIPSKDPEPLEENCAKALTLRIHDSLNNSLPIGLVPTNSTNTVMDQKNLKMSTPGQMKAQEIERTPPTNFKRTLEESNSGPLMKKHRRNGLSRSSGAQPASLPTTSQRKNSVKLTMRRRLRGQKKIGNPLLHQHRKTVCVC
Calcium and integrin-binding protein 1 (Homo sapiens), sequence (Q99828 whole entry, looked up): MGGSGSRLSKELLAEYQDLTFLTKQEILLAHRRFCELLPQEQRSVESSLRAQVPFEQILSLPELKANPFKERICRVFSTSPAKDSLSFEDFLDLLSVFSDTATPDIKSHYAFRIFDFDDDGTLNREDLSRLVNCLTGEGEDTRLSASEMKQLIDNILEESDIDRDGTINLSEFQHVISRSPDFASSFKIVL

In the case of `CC(C)[C@@H]1CC[C@@H](C)CC1=O`, the Potency result in experiment [1] and in experiment [4] was “inactive” each time. Besides, the call in experiment [2] and in experiment [3] was inactive.
On to `O=C(O)c1ccc(S(=O)(=O)N(Cl)Cl)cc1`, for which the Potency result in experiment [1] and in experiment [4] was “inactive” each time. For the same compound, the outcome in experiment [2] and in experiment [3] was inactive.
With `Cc1cccc(C)c1NC(=O)c1ccccc1C(=O)O`, the Potency result in experiment [1] and in experiment [4] was “inactive” in each case. The outcome in experiment [2] and in experiment [3] was inactive.
Regarding `O=C(CCN1CCN2CCCC2C1)N1c2ccccc2Sc2ccc(Cl)cc21` (stereo not drawn), the Potency result in experiment [1] and in experiment [4] was “inactive” in each case. For the same compound, the result in experiment [2] and in experiment [3] was inactive.
As for `CCC(C(=O)OCCOCCN(CC)CC)c1ccccc1` (stereo not drawn), the Potency result in experiment [1] and in experiment [4] was “inactive” each time. Further, the call in experiment [2] and in experiment [3] was inactive.
`CN(CCCN1c2ccccc2CCc2ccccc21)CC(=O)c1ccc(Cl)cc1`: the Potency entry in experiment [1], in experiment [4] and in experiment [5] was “inactive” each time. In addition, the compound was called inactive in experiment [2] and in experiment [3]. Further, in experiment [6], the Potency is 31.6 µM (active) and 39.8 µM (active).
On to `CCOc1cc(OCC)c(C(=O)CCC(=O)O)cc1OCC`, for which the Potency result in experiment [1], in experiment [4], in experiment [5] and in experiment [6] was “inactive” throughout. The compound was classed as inactive in experiment [2] and in experiment [3].
Turning to `C#C[C@]1(O)CC[C@H]2[C@@H]3CCc4cc(OC)ccc4[C@H]3CC[C@@]21C`, the Potency entry in experiment [1] and in experiment [4] was “inactive” throughout. For the same compound, the call in experiment [2] and in experiment [3] was inactive.
Regarding `NS(=O)(=O)c1ccc(Cl)c(S(N)(=O)=O)c1`, the Potency result in experiment [1] and in experiment [4] was “inactive” in each case. Also, the result in experiment [2] and in experiment [3] was inactive.
`COc1ccc(CN(CCN(C)C)c2ncccn2)cc1`: the Potency result in experiment [1] and in experiment [4] was “inactive” in each case. In addition, the call in experiment [2] and in experiment [3] was inactive.
In the case of `O=C1OC(CN2CCOCC2)CN1/N=C/c1ccc([N+](=O)[O-])o1` (stereo not drawn), the Potency result in experiment [1] and in experiment [4] was “inactive” each time. Also, the call in experiment [2] and in experiment [3] was inactive.
As to `COC(=O)C(c1ccccc1Cl)N1CCc2sccc2C1` (stereo not drawn), the Potency entry in experiment [1] and in experiment [4] was “inactive” throughout. In addition, the outcome in experiment [2] and in experiment [3] was inactive.
As for `Cl/C(=C\n1cncn1)c1ccc(Cl)cc1Cl`, the Potency entry in experiment [1] and in experiment [4] was “inactive” throughout. Moreover, the result in experiment [2] and in experiment [3] was inactive.
Take `COc1ccc(/C=N/NC(=O)c2ccncc2)cc1OC`: the Potency entry in experiment [1] and in experiment [4] was “inactive” in each case. Besides, the compound was classed as inactive in experiment [2] and in experiment [3].
As for `CC(C)CCCC(C)N` (stereo not drawn), the Potency entry in experiment [1] and in experiment [4] was “inactive” in each case. Further, the compound was called inactive in experiment [2] and in experiment [3].
For the compound `OCc1ccccn1`, the Potency entry in experiment [1] and in experiment [4] was “inactive” in each case. Also, the call in experiment [2] and in experiment [3] was inactive.
`COc1ccc2c(c1)c1c3n2CCN(C)C3=NCC1`: the Potency entry in experiment [1] and in experiment [4] was “inactive” each time. Further, the outcome in experiment [2] and in experiment [3] was inactive.
For `O[C@@H](c1cc(C(F)(F)F)nc2c(C(F)(F)F)cccc12)[C@H]1CCCCN1`, the Potency entry in experiment [1] and in experiment [4] was “inactive” throughout. The compound was classed as inactive in experiment [2] and in experiment [3].
Regarding `CCCc1ncc(C[n+]2ccccc2C)c(N)n1`, the Potency entry in experiment [1] and in experiment [4] was “inactive” each time. Besides, the compound was called inactive in experiment [2] and in experiment [3].
`C/C=C/c1ccc(O)c(OC)c1`: the Potency result in experiment [1] and in experiment [4] was “inactive” each time. In addition, the compound was classed as inactive in experiment [2] and in experiment [3].
Regarding `CC(=O)NO`, the Potency entry in experiment [1] and in experiment [4] was “inactive” throughout. Moreover, the call in experiment [2] and in experiment [3] was inactive.
For the compound `CC[N+](C)(CC)CCOC(=O)C(O)(c1ccccc1)C1CCCCC1` (stereo not drawn), the Potency entry in experiment [1] and in experiment [4] was “inactive” throughout. In addition, the outcome in experiment [2] and in experiment [3] was inactive.
Take `CC(C)(Cc1c[nH]c2ccccc12)NCC(O)COc1ccccc1C#N` (stereo not drawn): the Potency result in experiment [1], in experiment [4] and in experiment [5] was “inactive” each time. For the same compound, the outcome in experiment [2] and in experiment [3] was inactive.
As to `COc1cc(C(=O)N2CCCCCCC2)cc(OC)c1OC`, the Potency entry in experiment [1] and in experiment [4] was “inactive” each time. In addition, the compound was called inactive in experiment [2] and in experiment [3].
Take `CN1CCC(OC(c2ccccc2)c2ccccc2)CC1`: the Potency entry in experiment [1], in experiment [4], in experiment [5] and in experiment [6] was “inactive” throughout. The outcome in experiment [2] and in experiment [3] was inactive.
For the compound `C[N+]1(CC2COC(c3ccccc3)(C3CCCCC3)O2)CCCCC1` (stereo not drawn), the Potency entry in experiment [1] and in experiment [4] was “inactive” each time. Moreover, the compound was classed as inactive in experiment [2] and in experiment [3].
For `CCCCCCCCCCCCOCCOCCOCCOCCOCCOCCOCCOCCOCCO`, the Potency result in experiment [1] and in experiment [4] was “inactive” in each case. For the same compound, the compound was called inactive in experiment [2] and in experiment [3].
Consider `CC(=O)OC[C@H]1O[C@@H](n2ncc(=O)[nH]c2=O)[C@H](OC(C)=O)[C@@H]1OC(C)=O`, for which the Potency result in experiment [1] and in experiment [4] was “inactive” throughout. Further, the compound was classed as inactive in experiment [2] and in experiment [3].
For the compound `Nc1ccc(S(=O)(=O)Nc2cnc3ccccc3n2)cc1`, the Potency result in experiment [1] and in experiment [4] was “inactive” each time. In addition, the call in experiment [2] and in experiment [3] was inactive.
As for `C=CCN1CCc2nc(N)sc2CC1`, the Potency result in experiment [1], in experiment [4], in experiment [5] and in experiment [6] was “inactive” in each case. The compound was classed as inactive in experiment [2] and in experiment [3].
Regarding `CCOC(=O)c1ccc(N)cc1`, the Potency entry in experiment [1] and in experiment [4] was “inactive” each time. Also, the compound was classed as inactive in experiment [2] and in experiment [3].
